Test results taken from PubChem BioAssay AID1508600 (Functional Genomics Laboratory (NCATS/FGL), 2020).
Screen size: about 53,000 sequences; about 3,700 (7%) were called active. The full list was thinned out, with actives kept by preference. A number with no mark means an inactive call.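 How the source made its calls: active means gene knockdowns whose robust z-score for IL-1 alpha signal is at least 2 or at most -2, so actives lie on both sides; inactive means the rest.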

test: Components of the Cytosolic LPS Sensing Pathway: Gene Identification via Genome-wide siRNA Screen; conditions: RAW264.7 macrophages, IL-1a HTRF, actives lie on both sides, screened at 100 nM (by protocol), cells primed 5 h with Pam3CSK4 first;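 further: robust z of the log signal after scaling to non-targeting control siRNA wells of the plate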
Outline: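 IL-1a HTRF of supernatants after 24 hour LipidA transfection of Pam3CSK4-primed (5 hours) RAW264.7 cells, 48h post-siRNA transfection (100 nM). Scores: percent of plate negative-control median, then log-based robust z-score.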

Sequence | z-score
CCUAAUCCUGAUAAUUCCATT against Niban2 | -1.54
GGAGCUGGUGGAUCUGAAGTT against Ubfd1 | 1.26
GGAACCUACUGCUACAUCATT against Sftpc | 2.24 (active)
GGGAAGAGUGGUGCAAUGATT against Olfr155 | 0.835
GGCCCUGUGUCAAAUCAGUTT against Zfand6 | 2.1 (active)
GCAGUCGAAGCACUAAAAATT against Dnaaf2 | 0.412
CCUCAUGCUAGCCUCAUGATT against Actg1 | -0.214
GCACUUGACAAGCAACAGUTT against Jup | -2.3 (active)
GGAUUUUACAGUUUUUGGATT against Pccb | 1.01
GCGAAAGACGAUCAAAACCTT against Scn1a | 0.841
GGAUCACCCAUACAGGAACTT against Pla2g2f | -2.1 (active)
GGUCAUCGGGAGGUUUGAATT against Nfkbil1 | -0.0141
GGUCAUAGGUACGUAUCCGTT against Siglech | -0.465
GGCUCAUGUAAGAUAAUUATT against Kcns3 | -1.03
GUUUGAGUCUGGAGACGUGTT against Commd4 | 0.917
CCUGUUUAAACUCUGCGGATT against Vit | 0.678
GGUAACAUCUAUAUAUCACTT against Rb1 | 1.56
CCUUGAACGAGAGUGCAUUTT against Pros1 | -0.798
GCGAAGCGUGCUGCUAAGATT against Ccdc59 | 0.519
CCCAACUGUCAAAUAAUCCTT against Eddm3b | 0.0505
GAUCAAAGCGGCGUACUACTT against Dnajc30 | 0.738
GCUGGAAGAAAACUUCUAUTT against Jade2 | 2.49 (active)
CCCUUCUUCGGGUUUUAACTT against Kcna3 | 3.08 (active)
GGUGGUAAUUGGUGUGGCATT against Slc9b2 | -0.188
CCUACAGAGUACAGAUUAUTT against Atp6v0d1 | -0.228
GGGUCACGUGCUGUCUCAUTT against Slc22a20 | -1.55
GGGAUGCUUUGUUGCUGUUTT against Olfr836 | 0.296

Sequence | z-score
CGUGCUUAGCAAUCUGAAUTT against Bcl6b | 2.44 (active)
GGUGGGCUACGAACUAAAGTT against Prpf31 | 0.664
GGUGAACGACUCCAUGUAUTT against Nectin1 | -0.448
CCAAUGACUUCUGGUUAGATT against Tdpoz1 | 0.665
CGUGAUGGGACUUGAGAAGTT against Teddm1a | -0.454
CCAUGUGUCAAACUACCGGTT against Rbmx2 | 7.02 (active)
GCAGCUCUGCGGAAGCUUUTT against Olfr1350 | -0.505
GCUAAAGUGAGCAGCGGGATT against Gipc3 | 0.218
GGUAUGGAAGACAAAACCUTT against Nlrp1a | 0.61
GGUAGAGAAGAACGGUACCTT against Mb21d2 | 1.08
CGAAAUCCUAGUUUCGUCCTT against Spns1 | 3.29 (active)
GGUCAUAGCUGGAUUCCUUTT against Olfr1453 | -1.47
GCCUAAGAUCUGGACCUAATT against Timm44 | -0.35
GGAACGAGAAUCGGAGAUGTT against Mapk8ip3 | 2.92 (active)
GGCAGAGAAUCAGCUCCUUTT against Il16 | 0.377
GGUUUGCUACACUUCAGAATT against Xpr1 | 0.101
GGACCUCCACCGUUACUACTT against Sgsh | 0.367
GGACUUUGUCAACCAUGUCTT against Fbxl5 | -0.0144
GGAAGCAUCUCAUUAUUCATT against Lamp2 | 0.0306
GGAGAUCUCCAUCAUCACCTT against Usp50 | -1.52
GGUGGUCAGGAAAUGAGUCTT against Lrch4 | 2.09 (active)
CCUUGGAGAGAGAAGACAUTT against Rpp38 | 0.292
GGUGCUCAAAUCCUCUUGATT against Ctps | -0.0545
GCACCUCUGACAAGGUUCUTT against Plin1 | 2.65 (active)
CCCUAUUGUCAAUAUUCUATT against Nr1h5 | 0.492
GGCACGAUUUGCUUAUUUUTT against Usf2 | 0.0682
GGUCAUGGGACAGCAAAUGTT against Tmco6 | -1.67
